In one assay the test system is HACAT. Put plainly: qHTS assay to identify novel small-molecules to repurpose for Merkel cell carcinoma treatment (AID 1296009). Further: nearly all actives have a fitted effect of over 60% in size. Further: potency means the concentration at half of the fitted maximal effect. The settings on record: MCC and control cell lines, CellTiter-Glo viability, 72 h; series mostly up to 44.8 µM. The procedure, abridged: (§1)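 CellTiter-Glo luminescence after 72 hr compound exposure at 37 degree celsius gave cell viability. Libraries NPC and MIPE were run as 8- and 11-point dose responses; RLUs normalized to DMSO (negative) and no-cell (cytotoxicity) controls.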
A general note: Quantitative high-throughput screening tests each substance at several concentrations.

The test system of a further assay is HEK293T. Described as above. The settings on record: MCC and control cell lines, CellTiter-Glo viability, 72 h; at 44.8 µM (top of the series) unless noted. The procedure, abridged:
as §1
On the technique in general: ATP-based viability assays read luminescence as a measure of living cells.

For the next assay, the system named is MCC-13. The assay is described as above. The settings on record: MCC and control cell lines, CellTiter-Glo viability, 72 h; series mostly up to 46 µM. The procedure, abridged: as §1
The next assay deals with MCC-26. Described as above. The settings on record: MCC and control cell lines, CellTiter-Glo viability, 72 h; series mostly up to 46 µM. The procedure, abridged: as §1
The next assay concerns MKL-1. The description is as above. The settings on record: MCC and control cell lines, CellTiter-Glo viability, 72 h; series mostly up to 46 µM. In outline: as §1
In another assay the test system is MKL-2. The assay is described as above. As to conditions: MCC and control cell lines, CellTiter-Glo viability, 72 h; series mostly up to 46 µM. In outline: as §1
A further assay concerns UISO. The description is as above. The settings on record: MCC and control cell lines, CellTiter-Glo viability, 72 h; series mostly up to 46 µM. In outline:
as §1

The subject of the next assay is WaGa. The assay is described as above. As to conditions: MCC and control cell lines, CellTiter-Glo viability, 72 h; series mostly up to 46 µM. In outline: as §1
Another assay has as its system C33A. The assay is described as follows: Primary qHTS to identify gynecologic anti-cancer compounds using libraries of approved drugs and bioactive compounds (AID 1345084). Further: nearly all actives have a fitted effect of over 55% in size. The settings on record: Gynecologic cancer cell panel viability, ATPlite luminescence, 48 h; series mostly up to 57.5 µM. In outline:
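Five-point cytotoxicity, 48 h drug exposure at 37 C, 5% CO2, on cells seeded 16 h beforehand. ATP content read by ATPlite luminescence.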

In a further assay the test system is NIH3T3. The assay is described as follows: qHTS assay to identify novel small-molecules to repurpose for Merkel cell carcinoma treatment (AID 1296009). Further: nearly all actives have a fitted effect of over 60% in size. Further: potency means the concentration at half of the fitted maximal effect. As to conditions: MCC and control cell lines, CellTiter-Glo viability, 72 h; series mostly up to 44.8 µM. In outline: as §1

Molecules are shown by their SMILES. “And” between values parts separate entries of the source, which are not always exact repeats. Equal values may be shown once. Inconclusive results are not listed. A structure can be active in one record and inactive in another. The source made the active and inactive calls. The call rests on the fitted dose curve; in most records, active means well fitted curve in the direction sought with a large enough effect; inconclusive means small, poorly fitted or top-dose-only effect, or another doubt; inactive means no such curve, though single readings can be large; an effect the other way counts as inactive or inconclusive.

On to `C[C@](N)(Cc1ccc(O)c(O)c1)C(=O)O`, for which the molecule was classed as inactive in the assay on HACAT and in the assay with HEK293T. The Potency result with MCC-13, in the assay on MCC-26, with MKL-1, in the assay on MKL-2, in the assay on UISO and in the assay on WaGa was “inactive” each time. The Potency result in the assay with C33A is “inactive”.

For the molecule `Clc1ccc2nsnc2c1NC1=NCCN1`, the call in the assay with HACAT, in the assay on HEK293T and with NIH3T3 was inactive. The Potency entry in the assay on MCC-13, with MKL-1, in the assay with MKL-2, with UISO, with WaGa and with C33A was “inactive” in each case.

Regarding `Nc1ccn([C@H]2CC[C@@H](CO)O2)c(=O)n1`, the result with HACAT and in the assay on HEK293T was inactive. The Potency entry with MCC-13, in the assay with MKL-1, in the assay with MKL-2, in the assay on UISO, in the assay on WaGa and in the assay with C33A was “inactive” in each case.

On to `CCOC(=O)C(C)(C)Oc1ccc(Cl)cc1`, for which the outcome in the assay on HACAT, in the assay with HEK293T and in the assay on NIH3T3 was inactive. Also, the Potency result in the assay with MCC-13, in the assay with MKL-1, with MKL-2, in the assay with UISO, in the assay on WaGa and with C33A was “inactive” throughout.

Consider `CC[N+](CC)(CC)CCOc1cccc(OCC[N+](CC)(CC)CC)c1OCC[N+](CC)(CC)CC`, for which the molecule was called inactive in the assay on HACAT, with HEK293T and in the assay on NIH3T3. The Potency result with MCC-13, in the assay with MCC-26, with MKL-1, in the assay on MKL-2, in the assay on UISO and in the assay with WaGa was “inactive” in each case. Moreover, in the assay on C33A, the Potency result was “inactive”.

For `CN(C)CCOC(c1ccccc1)c1ccccc1`, the outcome in the assay with HACAT, in the assay on HEK293T and in the assay on NIH3T3 was inactive. In addition, the Potency entry in the assay on MCC-13, in the assay with MCC-26, in the assay with MKL-1, in the assay on MKL-2, with UISO and in the assay on WaGa was “inactive” in each case. The Potency entry in the assay on C33A was “inactive”.

For the molecule `NC12CC3CC(CC(C3)C1)C2`, the molecule was classed as inactive with HACAT, in the assay on HEK293T and in the assay on NIH3T3. In addition, the Potency result with MCC-13, in the assay with MCC-26, with MKL-1, with MKL-2, in the assay on UISO and with WaGa was “inactive” throughout. In the assay with C33A, the Potency result was “inactive”.

In the case of `CN1CCC(=C2c3ccccc3CC(=O)c3sccc32)CC1`, the molecule was called inactive in the assay with HACAT and with NIH3T3. The Potency result in the assay on MCC-13, in the assay on MCC-26, in the assay on MKL-1, in the assay with UISO and with C33A was “inactive” throughout. Besides, the Potency was 9.44 µM (active) in the assay on MKL-2 and 29.9 µM (active) in the assay with WaGa.

For `NCCS(=O)(=O)O`, the outcome with HACAT, with HEK293T and in the assay on NIH3T3 was inactive. Besides, the Potency entry in the assay on MCC-13, in the assay on MCC-26, with MKL-1, with MKL-2, in the assay with UISO and with WaGa was “inactive” in each case. Moreover, the Potency entry in the assay with C33A is “inactive”.

For `Cc1cc(C(C)(C)C)c(O)c(C)c1CC1=NCCN1`, the molecule was called inactive in the assay with HACAT and in the assay with NIH3T3. For the same molecule, the Potency result in the assay on MCC-13, in the assay with MCC-26, in the assay on MKL-1, in the assay on MKL-2, in the assay with UISO and with WaGa was “inactive” in each case. The Potency result in the assay on C33A is “inactive”.

With `CN(C)C(=N)N=C(N)N`, the molecule was called inactive with HACAT and in the assay with HEK293T. For the same molecule, the Potency entry with MCC-13, in the assay on MCC-26, in the assay with MKL-1, in the assay with MKL-2, in the assay on UISO and in the assay on WaGa was “inactive” each time. In the assay with C33A, the Potency entry is “inactive”.

As to `Nc1nnc(-c2cccc(Cl)c2Cl)c(N)n1`, the molecule was called inactive in the assay with HACAT and with NIH3T3. In addition, the Potency entry with MCC-13, in the assay on MCC-26, in the assay with MKL-1, with MKL-2, with UISO and with WaGa was “inactive” throughout. In the assay with C33A, the Potency result is “inactive”.

As to `N[C@@H](Cc1c[nH]c2ccc(O)cc12)C(=O)O`, the molecule was called inactive in the assay on HACAT and in the assay with HEK293T. Besides, the Potency entry with MCC-13, in the assay on MKL-1, with MKL-2 and in the assay on C33A was “inactive” in each case.

Consider `COc1ccc(CCN(C)CCCC(C#N)(c2ccc(OC)c(OC)c2)C(C)C)cc1OC` (configuration not stated), for which the molecule was called inactive in the assay on HACAT. For the same molecule, the Potency entry with MCC-13, with MKL-1, in the assay on MKL-2, in the assay on UISO, in the assay with WaGa and with C33A was “inactive” in each case.

Regarding `O=C(c1ccc(OCCN2CCCCC2)cc1)c1c(-c2ccc(O)cc2)sc2cc(O)ccc12`, the outcome in the assay with HACAT was inactive. Also, the Potency result in the assay with MCC-13, in the assay on MCC-26, in the assay with MKL-1, in the assay with UISO, in the assay with WaGa and in the assay with C33A was “inactive” throughout. Further, in the assay with MKL-2, the Potency is 15 µM (active).

On to `Clc1ccc(C(c2ccccc2Cl)C(Cl)Cl)cc1` (configuration not stated), for which the molecule was classed as inactive in the assay on HACAT. Besides, the Potency entry in the assay with MCC-13, in the assay on MCC-26, with MKL-1, in the assay with MKL-2, with UISO and with WaGa was “inactive” in each case. In addition, the Potency entry with C33A was “inactive”.

In the case of `OCCN(CCO)c1nc(N2CCCCC2)c2nc(N(CCO)CCO)nc(N3CCCCC3)c2n1`, the molecule was classed as inactive with HACAT and in the assay with NIH3T3. Moreover, the Potency result in the assay on MCC-13, in the assay with MCC-26, with MKL-1, with UISO, in the assay with WaGa and in the assay on C33A was “inactive” in each case.

As to `C[C@H]1c2cccc(O)c2C(O)=C2C(=O)[C@]3(O)C(O)=C(C(N)=O)C(=O)[C@@H](N(C)C)[C@@H]3[C@@H](O)[C@@H]21`, the call with HACAT and in the assay with NIH3T3 was inactive. Besides, the Potency result with MCC-13, in the assay with MKL-1, in the assay on MKL-2, with WaGa and in the assay on C33A was “inactive” throughout.

Regarding `CN1CCC(=C2c3ccccc3C=Cc3ccccc32)CC1`, the call with HACAT and in the assay with NIH3T3 was inactive. The Potency entry in the assay with MCC-13, in the assay on MKL-1, in the assay with UISO and in the assay with C33A was “inactive” throughout. Moreover, the Potency in the assay with MKL-2 was 16.8 µM (active); in the assay on WaGa it was 26.6 µM (active).

Regarding `O=C1Cc2cc(CCN3CCN(c4nsc5ccccc45)CC3)c(Cl)cc2N1`, the molecule was classed as inactive in the assay on HACAT and with NIH3T3. Further, the Potency entry in the assay on MCC-13 and in the assay with C33A was “inactive” each time. Besides, the Potency with MKL-2 was 11.9 µM (active) and 14.8 µM (active); in the assay on UISO it was 15 µM (active) and inactive.

Consider `NCCCCCC(=O)O`, for which the molecule was classed as inactive with HACAT. Moreover, the Potency result in the assay on MCC-13, in the assay on MCC-26, with MKL-1, in the assay with MKL-2, with UISO and with WaGa was “inactive” in each case. Further, in the assay with C33A, the Potency result was “inactive”.

For the origin of these results see PubChem BioAssay (NCATS).
